Bioassay records (PubChem)
In the library only some 3.7% were active in any assay of this set; here they are far more common.
MITF act = MITF TRPM1 promoter activation in melanoma cells | SK-MEL-5 TRPM1-promoter luciferase, 24 h; % of positive control, neutral wells = 0 | activation, % at 12.5 µM | 300,000 tested, 0.75% active;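 active = mean activation of at least 80% with every replicate also reaching 80%; inconclusive = mean reaches 80% but some replicate falls short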
Wnt act = activates Wnt/beta-catenin signaling in a reporter cell assay | AID 743398 | 300,000 tested, 1.2% active | activator, plate reader | activation, % at 9.35 µM; in the data active = activation above about 30%, passing the limit was not always enough; inconclusive = no clear call, values can overlap the other calls
AF4-AF9 inh = MLL-AF4/AF9 protein interaction inhibition | P42568 | AlphaScreen, biotin-AF4 peptide binding to FLAG-AF9 | inhibition, % at 10 µM | 350,000 tested, 0.47% active;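 active = every replicate reaching a set inhibition limit, whatever the replicate mean, cut at about 25% in these data; inconclusive = mean inhibition reaches that limit but some replicates miss it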
Target sequence (P42568 whole entry, looked up): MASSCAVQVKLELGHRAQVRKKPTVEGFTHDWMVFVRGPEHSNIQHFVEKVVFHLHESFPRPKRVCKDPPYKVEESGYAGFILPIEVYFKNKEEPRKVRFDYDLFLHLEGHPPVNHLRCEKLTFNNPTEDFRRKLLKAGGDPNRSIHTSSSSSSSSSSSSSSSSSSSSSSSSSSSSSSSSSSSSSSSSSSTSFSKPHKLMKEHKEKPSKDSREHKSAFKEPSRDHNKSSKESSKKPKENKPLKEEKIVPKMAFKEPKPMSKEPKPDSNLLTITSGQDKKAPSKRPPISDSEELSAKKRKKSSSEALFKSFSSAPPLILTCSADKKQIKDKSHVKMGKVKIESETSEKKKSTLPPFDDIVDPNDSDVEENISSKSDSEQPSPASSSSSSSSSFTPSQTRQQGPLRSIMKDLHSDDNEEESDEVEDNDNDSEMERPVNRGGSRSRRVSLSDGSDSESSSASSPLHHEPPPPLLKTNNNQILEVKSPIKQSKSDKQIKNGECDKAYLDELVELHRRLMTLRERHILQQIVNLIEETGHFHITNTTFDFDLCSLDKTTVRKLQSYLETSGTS
esBAF inh = SWI/SNF esBAF complex inhibition; AID 602393; reporter increase, % at 12.5 µM; 350,000 tested, 2% active; mouse ES cells, Bmi1-luciferase knock-in reporter, 24 h; 100% = twice the neutral-well signal; in the data active = activation above about 40%; inconclusive = no clear call, values can overlap the other calls;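 note: a rise in the Bmi1 reporter signal indicates esBAF inhibition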
Ecoli rRNA inh = inhibitors of bacterial rRNA selective over humanized ribosomes | GFP signal change (wild-type ribosome), % (no concentration beside the values) | E. coli WT GFP vs humanized-ribosome RFP mutants, fluorescence, 24 h; hits give low values; DMSO median 0, no signal -100 | 350,000 tested, 1.6% active;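 active = significant combined selectivity score with lowered wild-type GFP, culture density cut under 30%, mutant RFP and density less affected; inactive = any of these conditions unmet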
Hits are given with their value; n = inactive; u = inconclusive; x = not tested or not shown; ! = repeats disagree.

SMILES | MITF act | Wnt act | AF4-AF9 inh | esBAF inh | Ecoli rRNA inh
O=C(CCc1c[nH]c2ccccc12)Nc1ccc(Nc2cccnc2)cc1 | x | n | x | x | -30
Cc1ccc(S(=O)(=O)Nc2ccc3c(c2)C(=O)N([C@@H](C)CO)C[C@@H](C)[C@H](CN(C)S(=O)(=O)c2cccs2)OCCCC[C@@H](C)O3)cc1 | x | x | n | n | n
O=C(c1ccc2c3n(nc2c1)-c1ccc(Cl)cc1CO3)N1CCCCC1 | 103 | u | n | 47 | n
COc1ccc(NC(=O)c2ccccc2)cc1 | 108 | n | n | n | n
CC(C)c1ccc2c(c1)C(c1ccc(N3CCOCC3)cc1)=NNC(c1cccs1)=N2 | x | n | x | 65 | x
CCCc1cc(C(=O)Nc2cccc(C(C)=O)c2)no1 | n | 40 | n | 51 | n
O=C(N/N=C\c1cc2c(cc1Cl)OCO2)c1cccs1 | n | n | n | 53 | n
Cc1ccc(-n2ncc3c(NCc4ccccn4)ncnc32)c(C)c1 | n | x | x | n | x
O=C(COC(=O)c1cccc(O)c1)c1ccccc1 | n | 52.7 | n | n | n
CCOC(=O)C(C(=O)OCC)C(=O)c1cc(OC)c(OC)c(OC)c1 | n | n | x | n | x
Cc1ccc(S(=O)(=O)N(C)C[C@@H]2Oc3c(NC(=O)CCCCCC(=O)Nc4ccccc4N)cccc3C(=O)N([C@@H](C)CO)C[C@@H]2C)cc1 | x | x | n | x | n
C/C=C/c1ccc2c(c1)O[C@H](CN(C)C(=O)Nc1ccc(C(F)(F)F)cc1)[C@@H](C)CN([C@H](C)CO)S2(=O)=O | x | x | n | n | n
CN1CCN(C(=O)CCN2C(=O)/C(=C/c3cccc(Br)c3)SC2=S)CC1 | n | n | n | n | n
Cc1cc(OC(=O)c2cccc([N+](=O)[O-])c2)c(C)cc1CN1CCOCC1 | n | n | n | n | n
COc1cc(C(C[N+](=O)[O-])c2c(N)n(C)c(=O)n(C)c2=O)ccc1O (stereo not drawn) | n | n | n | x | n
C[C@@H]1CN([C@@H](C)CO)C(=O)c2cc(N(C)C)ccc2O[C@@H]1CN(C)Cc1ccc(-c2ccccc2)cc1 | x | x | 48 | n | n
Cc1cccc(OCC(=O)N2CCN(c3nnc(-c4ccccc4)c4ccccc34)CC2)c1 | n | n | n | x | -43
O=C(NCCc1c[nH]c2ccccc12)c1cnc2sccn2c1=O | n | n | n | 76 | n
CCc1ccccc1NC(=O)c1cnc2scc(C)n2c1=O | x | n | n | 56 | n
Cc1ccc(SC[C@H](c2ccccc2)N2CCN(C)CCC2=O)cc1 | n | n | x | 51 | x
O=[N+]([O-])c1ccccc1-c1cc(-c2ccccc2O)n[nH]1 | n | 36 | x | 55 | x
COc1ccc(C2OC3=C(Nc4cc(C)c(C)cc4N3)C2=O)cc1 (stereo not drawn) | n | n | n | 56.4 | n
COc1cc(C)c(NC(=S)Nc2ccc(Cl)c(Cl)c2)cc1OC | n | n | n | x | -28
CC1CCN(C(=O)COC(=O)c2n[nH]c3ccccc23)CC1 | n | x | x | 58 | x
O=C(NCCSCc1ccco1)Nc1cc(Cl)cc(Cl)c1 | n | n | n | n | -51
SMILES | MITF act | Wnt act | AF4-AF9 inh | esBAF inh | Ecoli rRNA inh
C=CCn1c(SCC(=O)NC2CCCC2)nc2ccccc21 | x | n | n | n | n
COc1ccc(S(=O)(=O)NCCc2cn3cccc(C)c3n2)cc1OC | x | n | n | n | n
CC(C)CC#Cc1cnc2c(c1)C(=O)N([C@@H](C)CO)C[C@@H](C)[C@@H](CN(C)Cc1ccccc1C(=O)O)O2 | x | x | n | n | n
CC(C)C(=O)Nc1cccc(-c2nc3ncccc3o2)c1 | x | n | n | n | n
N#Cc1ccc(NC(=O)Nc2ccc(Oc3ccc(NC(=O)Nc4ccc(C#N)cc4)cc3)cc2)cc1 | n | n | n | n | -28.1
Cc1noc(C)c1S(=O)(=O)Nc1ccc2c(c1)C(=O)N([C@@H](C)CO)C[C@H](C)[C@@H](CN(C)C(=O)CCCN(C)C)OCCCC[C@H](C)O2 | x | x | x | n | n
CCCCSc1nnc(-c2ccc(C)cc2)n1C | n | 53 | x | n | x
CC(=O)c1ccc(NC(=O)/C(Cl)=C/c2ccccc2)cc1 | 138 | n | n | x | n
COC(=O)c1ccc(NC(=O)Nc2ccc(F)cc2)cc1 | n | x | x | 59.6 | x
Cc1ccc(-c2cc(-c3cccc(F)c3)n[nH]2)c(O)c1 | n | x | x | 56 | x
COc1cccc(C(=O)N(C)C(C)c2nc3ccccc3s2)c1 (stereo not drawn) | n | n | n | n | n
CCCN=C1CC(C)(C)CC(=O)/C1=C(/O)CCC | n | n | n | n | n
Cc1ccc2nc(-c3cccc(Br)c3)c(Cc3cccc(Cl)c3)n2c1 | x | 36 | n | u | x
O=C(N/N=C/c1ccccc1)c1cc[n+]([O-])cc1 | n | n | n | n | n
CSc1ccc(NC(=O)Nc2cccn(Cc3ccccc3)c2=O)cc1 | n | n | n | x | -30
COCC(=O)Nc1ccc2c(c1)C(=O)N(C)C[C@H](OC)[C@H](C)CN(C(=O)c1ccccc1F)[C@@H](C)CO2 | x | x | n | n | n
CN(C)c1ccc(-n2cc3c(=O)n(C)c(=O)n(C)c3c2)cc1 | n | x | x | 70.7 | x
COc1ccccc1N1C(=O)C(Cl)=C(Nc2ccccc2O)C1=O | n | n | x | x | x
Cn1ncc([N+](=O)[O-])c1C(=O)Nc1ccc(-c2nc3ccccc3[nH]2)cc1 | n | x | x | 56 | x
O=C(N[C@@H]1CC[C@H](CCNC(=O)C2CC2)O[C@H]1CO)c1ccccn1 | x | x | n | n | n
Cc1cc(C)nc(/N=C(/NC(=O)c2ccccc2)Nc2ccccc2)n1 | n | n | x | n | x
C=CCN=c1scc(-c2ccco2)n1/N=C/c1ccc(O)c(O)c1O | n | 41.7 | n | x | n
O=S1(=O)C=C(Sc2nc3cc(Cl)ccc3o2)c2ccccc21 | x | x | x | n | x
COc1ccc(C(=O)C2CCCN(Cc3cccn3-c3ccccn3)C2)cc1F (stereo not drawn) | n | n | n | n | n
COC1=C(Nc2ccc(O)cc2)C(=O)c2ccccc2C1=O | n | n | 50 | x | n
SMILES | MITF act | Wnt act | AF4-AF9 inh | esBAF inh | Ecoli rRNA inh
CCS(=O)(=O)n1nc(-c2ccccc2)cc1N | x | n | n | n | n
COC(=O)Nc1ccc(SCC(=O)c2ccc(Cl)cc2)cc1 | n | n | n | n | n
CCOc1ccc(-c2nnc(SCC(=O)N3CCCC3)o2)cc1 | n | n | n | 53.0 | n
CCCCSc1nnc(-c2c[nH]c3ccccc23)n1C | n | 32 | n | 72 | n
Nc1nn2cc(-c3ccccc3)nc2c2ccccc12 | n | n | n | x | -41
CCC1Nc2ncnc(N3CCc4ccccc4C3)c2N(Cc2ccc(Cl)cc2)C1=O (stereo not drawn) | n | n | n | n | -17
COc1ccc2ccccc2c1C(O)c1nccn1C (stereo not drawn) | n | x | x | n | x
COc1cc([N+](=O)[O-])ccc1NC(=O)CN1CCN(C(=O)c2ccco2)CC1 | n | n | n | x | n
COc1cc(C(C#N)N2CCOCC2)ccc1O (stereo not drawn) | x | n | x | n | x
CC(=O)c1sc(NC(=O)COc2ccccc2)nc1C | n | n | n | n | n
COCCCNC(=S)N/N=C/c1ccc2ccccc2c1 | x | n | n | n | -32.2
